PubChem BioAssay (Tox21)
Inconclusive results are not listed. The source made the active and inactive calls. Unless noted, calls follow the shape of the dose curve; as a rule, active = well fitted curve in the direction sought with a large enough effect in the repeat runs; inconclusive = weak or mixed curves; inactive = no such curve, though single readings can be large; an effect the other way counts as inactive or inconclusive.

What was measured:
[1] = qHTS assay to identify small molecule agonists of the androgen receptor (AR) signaling pathway in the presence of an antagonist - cell viability counter screen (AID 1259379);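 also: MDA-kb2 human breast cancer cells carrying an MMTV luciferase reporter; series mostly up to about 92 µM; nearly all actives have a fitted effect of over 25% in size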
Method in brief: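 Cytotoxicity is assessed by CellTiter-Fluor in MDA-kb2 cells carrying an MMTV-driven luciferase reporter. Cells receive 3.0uM nilutamide plus compounds at 15 concentrations and incubate 16 hr at 37C without CO2 before fluorescence reading.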

[2] = qHTS assay to identify small molecule agonists of the estrogen receptor beta (ER-beta) signaling pathway - cell viability counter screen (AID 1259380); also: nearly all actives have a fitted effect of over 30% in size
Method in brief: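 Cytotoxicity is measured in parallel with the reporter screen: after 16 hr compound exposure at 37C and a 2 hr LiveBLAzer step, CellTiter-Glo is added to the same ER-beta-UAS-bla HEK293T wells and luminescence read after 30 min.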

[3] = qHTS assay to identify small molecule antagonists of the estrogen receptor beta (ER-beta) signaling pathway - cell viability counter screen (AID 1259382);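 also: HEK293T cells carrying ER-beta-UAS-bla reporter stimulated with estradiol; series mostly up to about 92 µM; nearly all actives have a fitted effect of over 55% in size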
Method in brief: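 Cytotoxicity counter screen multiplexed with the beta-lactamase antagonist assay: GripTite HEK293T ER-beta-bla cells were treated 16 hr with test chemicals in the presence of 1nM 17-beta-estradiol, and viability was measured by CellTiter-Glo.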

[4] = target: Estrogen receptor (Homo sapiens) (UniProt P03372); assay: qHTS assay to identify small molecule agonists of the estrogen receptor alpha (ER-alpha) signaling pathway in the presence of an antagonist (AID 1259383; calls by dose curve; also: top concentration of the series differs between compounds; nearly all actives have a fitted effect of over 15% in size)
Sequence of Estrogen receptor (Homo sapiens) (P03372 whole entry, looked up): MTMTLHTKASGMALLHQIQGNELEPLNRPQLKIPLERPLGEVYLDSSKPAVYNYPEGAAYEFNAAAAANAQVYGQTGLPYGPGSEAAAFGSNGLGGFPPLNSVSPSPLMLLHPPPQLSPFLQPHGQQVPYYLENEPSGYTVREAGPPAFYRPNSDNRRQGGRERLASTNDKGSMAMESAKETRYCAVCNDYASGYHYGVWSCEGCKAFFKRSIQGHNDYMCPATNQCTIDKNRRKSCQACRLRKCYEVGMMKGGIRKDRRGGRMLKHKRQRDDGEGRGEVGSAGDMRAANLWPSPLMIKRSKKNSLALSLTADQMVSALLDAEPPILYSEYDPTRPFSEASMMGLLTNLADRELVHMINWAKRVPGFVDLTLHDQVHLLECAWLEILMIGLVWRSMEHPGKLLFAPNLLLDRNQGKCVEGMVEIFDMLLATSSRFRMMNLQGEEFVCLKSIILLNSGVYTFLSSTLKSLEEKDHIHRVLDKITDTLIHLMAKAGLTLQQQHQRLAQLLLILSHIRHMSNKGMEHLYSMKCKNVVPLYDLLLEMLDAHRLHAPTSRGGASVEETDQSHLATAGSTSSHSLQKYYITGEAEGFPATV
Method in brief: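 Agonist-mode confirmation in the presence of the ER antagonist ICI-182,780 at 10.0nM final. Breast-derived VM7Luc4E2 reporter cells were exposed to compounds for 22hr, and ERE-driven luciferase was quantified by luminescence.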

[5] = qHTS assay to identify small molecule agonists or antagonists of the thyroid stimulating hormone receptor (TSHR) signaling pathway - wild type cell line counter screen (AID 1259384; calls by dose curve)
Method in brief: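 Counter screen in untransfected Hek293: compounds (15-point titration, triplicate) plus phosphodiesterase inhibitor Ro20-1724 added after 18 h plating; 30 min RT. Intracellular cAMP via competitive d2/cryptate immunoassay, 1 h incubation.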

[6] = target: Thyrotropin receptor (Homo sapiens) (UniProt P16473); assay: qHTS assay to identify small molecule antagonists of the thyroid stimulating hormone receptor (TSHR) signaling pathway (AID 1259385; calls by dose curve; also: nearly all actives have a fitted effect of over 20% in size)
Sequence of Thyrotropin receptor (Homo sapiens) (P16473 whole entry, looked up): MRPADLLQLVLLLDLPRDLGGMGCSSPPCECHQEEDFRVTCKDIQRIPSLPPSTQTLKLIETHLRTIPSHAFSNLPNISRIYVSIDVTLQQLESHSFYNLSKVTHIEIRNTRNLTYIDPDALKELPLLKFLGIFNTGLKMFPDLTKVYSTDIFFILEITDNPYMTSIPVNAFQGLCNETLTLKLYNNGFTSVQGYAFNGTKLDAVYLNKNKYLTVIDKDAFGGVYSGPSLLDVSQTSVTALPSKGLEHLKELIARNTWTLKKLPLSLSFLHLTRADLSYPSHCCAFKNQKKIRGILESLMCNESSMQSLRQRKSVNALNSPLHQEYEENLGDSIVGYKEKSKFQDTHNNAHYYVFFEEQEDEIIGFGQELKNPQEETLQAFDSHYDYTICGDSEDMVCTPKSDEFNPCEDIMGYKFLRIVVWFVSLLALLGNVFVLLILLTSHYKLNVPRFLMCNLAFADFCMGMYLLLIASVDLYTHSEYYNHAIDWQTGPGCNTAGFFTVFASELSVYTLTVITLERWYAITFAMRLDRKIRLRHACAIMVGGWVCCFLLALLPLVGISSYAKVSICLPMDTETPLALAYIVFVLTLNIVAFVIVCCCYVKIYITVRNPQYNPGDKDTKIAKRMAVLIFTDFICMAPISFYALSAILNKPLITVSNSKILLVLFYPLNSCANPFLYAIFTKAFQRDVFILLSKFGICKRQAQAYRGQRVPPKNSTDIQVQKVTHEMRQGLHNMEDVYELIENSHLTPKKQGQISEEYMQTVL
Method in brief: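 Antagonist mode: compound-treated TSHR-expressing HEK293 cells were stimulated with 1.5 ng/mL TSH (final) in presence of Ro20-1724 for 30 min at RT. HTRF cAMP detection after 1 h; each compound tested at 15 concentrations, triplicate.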

[7] = qHTS assay to identify small molecule agonists of the estrogen receptor alpha (ER-alpha) signaling pathway in the presence of an antagonist - cell viability counter screen (AID 1259386);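 also: series mostly up to about 92 µM; cells exposed to compounds for 22 h at 37 °C before the viability read; nearly all actives have a fitted effect of over 30% in size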
Method in brief: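 Cytotoxicity was measured in parallel with the ERE-luciferase agonist screen, in the same wells. The cells were VM7Luc4E2, which endogenously express ER-alpha, and treatment was with compounds plus 10.0nM ICI-182,780 for 22hr.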

[8] = target: Progesterone receptor (Homo sapiens) (UniProt P06401); assay: qHTS assay to identify small molecule agonists of the progesterone receptor (PR) signaling pathway (AID 1346784; calls by dose curve; also: nearly all actives have a fitted effect of over 30% in size)
Sequence of Progesterone receptor (Homo sapiens) (P06401 whole entry, looked up): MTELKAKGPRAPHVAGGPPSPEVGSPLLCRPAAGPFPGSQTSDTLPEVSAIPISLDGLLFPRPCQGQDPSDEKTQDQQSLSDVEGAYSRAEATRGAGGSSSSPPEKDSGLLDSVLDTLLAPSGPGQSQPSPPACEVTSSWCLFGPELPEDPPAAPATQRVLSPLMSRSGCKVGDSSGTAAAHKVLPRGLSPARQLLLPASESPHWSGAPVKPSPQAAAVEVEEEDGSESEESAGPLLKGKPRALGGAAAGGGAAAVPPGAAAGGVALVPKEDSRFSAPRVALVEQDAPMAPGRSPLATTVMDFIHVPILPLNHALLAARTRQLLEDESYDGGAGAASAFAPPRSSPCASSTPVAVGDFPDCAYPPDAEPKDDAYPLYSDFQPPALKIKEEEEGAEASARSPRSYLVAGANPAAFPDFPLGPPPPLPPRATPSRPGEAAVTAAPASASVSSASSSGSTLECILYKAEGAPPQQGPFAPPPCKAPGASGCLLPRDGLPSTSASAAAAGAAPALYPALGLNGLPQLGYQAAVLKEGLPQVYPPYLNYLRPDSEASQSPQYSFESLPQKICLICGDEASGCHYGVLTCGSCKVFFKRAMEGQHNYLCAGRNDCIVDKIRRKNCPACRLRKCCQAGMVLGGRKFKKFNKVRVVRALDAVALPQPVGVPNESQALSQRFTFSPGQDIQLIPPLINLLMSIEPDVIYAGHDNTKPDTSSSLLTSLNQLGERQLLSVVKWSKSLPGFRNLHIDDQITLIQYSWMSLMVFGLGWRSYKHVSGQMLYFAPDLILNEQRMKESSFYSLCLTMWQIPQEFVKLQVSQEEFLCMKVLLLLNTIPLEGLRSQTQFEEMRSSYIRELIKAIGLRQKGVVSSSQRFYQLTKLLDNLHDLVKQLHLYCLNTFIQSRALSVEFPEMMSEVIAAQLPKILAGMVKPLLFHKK
Method in brief: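 HEK 293T PR-UAS-bla reporter cells, 2% charcoal-stripped FBS; 6 hr settle at 37C/5% CO2, compound (DMSO) 16 hr, LiveBLAzer B/G FRET substrate 2 hr RT, fluorescence intensity read.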

[9] = target: Progesterone receptor (Homo sapiens) (UniProt P06401); assay: qHTS assay to identify small molecule antagonists of the progesterone receptor (PR) signaling pathway (AID 1346795; active = well fitted inhibition curve with a large enough effect in the signal ratio in the repeat runs, not every such curve was filed as active; the % refers to the signal ratio)
Method in brief: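 Beta-lactamase reporter, HEK293T PR-UAS-bla line; 2% charcoal-stripped FBS; 6 hr pre-incubation, 37C/5% CO2. Compound + R5020 1 nM final, 16 hr. LiveBLAzer B/G FRET substrate, 2 hr RT; fluorescence intensity read.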

[10] = qHTS assay to identify small molecule antagonists of the progesterone receptor (PR) signaling pathway - cell viability counter screen (AID 1346798); also: series mostly up to about 92 µM; nearly all actives have a fitted effect of over 50% in size
Method in brief: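 Luminescence readout (CellTiter-Glo, 30 min, RT) of viability in PR-UAS-bla HEK293T cells exposed to compound and R5020 agonist for 16 hr at 37C, 5% CO2; run in the same wells as the beta-lactamase reporter read.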

[11] = qHTS assay to identify small molecule agonists of the progesterone receptor (PR) signaling pathway - cell viability counter screen (AID 1346799; calls by dose curve; also: nearly all actives have a fitted effect of over 45% in size)
Method in brief: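 HEK293T PR-UAS-bla, 3,000 cells/well, 2% charcoal-stripped FBS; 6 h settle, compound 16 h at 37C/5% CO2; LiveBLAzer 2 h RT, then CellTiter-Glo 30 min RT, luminescence read.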

[12] = qHTS assay to identify small molecule antagonists of the TGF-beta/Smad signaling pathway - cell viability counter screen (AID 1346824); also: nearly all actives have a fitted effect of over 50% in size
Method in brief: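 Cytotoxicity counter-screen run in the same wells as the beta-lactamase Smad reporter read: CellTiter-Glo luminescence after 30 min at room temperature. HEK 293T SBE-bla cells had 5 hr compound exposure at 37 C with TGF-beta1 (0.25 ng/mL stock).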

[13] = qHTS assay to identify small molecule agonists of the TGF-beta/Smad signaling pathway - cell viability counter screen (AID 1346829); also: top concentration of the series differs between compounds; nearly all actives have a fitted effect of over 45% in size
Method in brief: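 After overnight seating at 37 C and 5% CO2, reporter cells got compounds for 5 hr and FRET substrate for 2 hr; cell viability then came from CellTiter-Glo luminescence.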

[14] = qHTS assay to identify small molecule agonists of the TGF-beta/Smad signaling pathway (AID 1346859; active = well fitted activation curve with a large enough effect in the signal ratio in the repeat runs, not every such curve was filed as active; the % refers to the signal ratio; also: series mostly up to about 77 µM)
Method in brief: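 Read-out: fluorescence at 460 and 530 nm (405 nm excitation) after a 2 hr room-temperature incubation with beta-lactamase FRET substrate. SBE-bla HEK 293T cells had been treated with test compounds for 5 hr at 37 C.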

[15] = Human pregnane X receptor (PXR) small molecule agonists, qHTS cell viability counter screen (AID 1346977); also: nearly all actives have a fitted effect of over 50% in size
Method in brief: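 Fluorescence read-out (CellTiter-Fluor) of viability in PXR-Luc HepG2 cells, multiplexed with the luciferase agonist read. Compounds in DMSO added after 5hr plating; 24hr total exposure at 37C, 5% CO2.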

[16] = Caspase-3/7 induction in HepG2 cells by small molecules, qHTS assay (AID 1346978); also: nearly all actives have a fitted effect of over 15% in size
Method in brief: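 Caspase-3/7 induction was measured by Caspase-Glo 3/7 luminescence (30 min, room temperature) after a 17 hr compound exposure of wild-type HepG2 cells seeded at 2,000 per well and pre-incubated 5 hr.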

[17] = target: Thyrotropin-releasing hormone receptor (Homo sapiens) (UniProt P34981); assay: qHTS assay to identify small molecule agonists of the thyrotropin-releasing hormone receptor (TRHR) signaling pathway (AID 1346891; calls by dose curve;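 also: HEK293 cells expressing TRHR with calcium dye readout; series mostly up to about 58 µM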)
Sequence of Thyrotropin-releasing hormone receptor (Homo sapiens) (P34981 whole entry, looked up): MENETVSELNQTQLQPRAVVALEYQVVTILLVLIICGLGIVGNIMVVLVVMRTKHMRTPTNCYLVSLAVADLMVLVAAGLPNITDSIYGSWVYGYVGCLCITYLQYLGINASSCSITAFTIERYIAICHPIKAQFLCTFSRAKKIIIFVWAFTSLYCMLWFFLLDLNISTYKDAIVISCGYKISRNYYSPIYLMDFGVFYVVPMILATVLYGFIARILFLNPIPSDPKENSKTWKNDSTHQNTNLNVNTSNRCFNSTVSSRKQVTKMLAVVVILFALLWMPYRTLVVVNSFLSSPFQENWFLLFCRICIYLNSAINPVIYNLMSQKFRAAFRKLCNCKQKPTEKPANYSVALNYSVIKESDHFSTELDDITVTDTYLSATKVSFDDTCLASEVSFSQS
Method in brief: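 HEK293/TRHR cells, 1500 per well, 18 h 37 °C; Ca dye 2 h 37 °C; pin-tool compound addition (agonist mode); kinetic fluorescence 3 min, 1 s reads; 15 concentrations, triplicate.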

[18] = target: Thyrotropin-releasing hormone receptor (Homo sapiens) (UniProt P34981); assay: qHTS assay to identify small molecule antagonists of the thyrotropin-releasing hormone receptor (TRHR) signaling pathway (AID 1346877; active = well fitted inhibition curve with a large enough effect in the repeat runs, not every such curve was filed as active; also: series mostly up to about 51 µM)
Method in brief: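 Antagonism is measured as suppression of the calcium response to 1 nM TRH in TRHR-HEK293 cells that have been dye-loaded for 2 h at 37 °C after overnight plating. Each compound is tested at 15 concentrations in triplicate.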
% is scaled to controls: 0 for no effect and ±100 for the full control effect.

CCC(=O)CC(C)CC (stereo not given)
inactive: activity change, negative = cytotoxicity [1] 0.759% [at 0.35 µM] | activity change, negative = cytotoxicity [2] 3.56% [at 0.349 µM] | activity change, negative = cytotoxicity [3] 9.77% [at 0.349 µM] | activation [4] -1.38% [at 0.349 µM] | cAMP activity change [5] -1.63% [at 0.349 µM] | activity change, negative = inhibition [6] 1.62% [at 0.349 µM] | activity change, negative = cytotoxicity [7] 1.18% [at 0.349 µM] | activation [8] -0.264% [at 0.349 µM] | activity change, negative = inhibition [9] 2.97% [at 0.348 µM] | activity change, negative = cytotoxicity [10] -3.42% [at 0.348 µM] | activity change, negative = cytotoxicity [11] 1.66% [at 0.349 µM] | viability change, negative = cytotoxic [12] 13.2% [at 0.29 µM] | activity change, negative = cytotoxicity [13] 3.15% [at 0.29 µM] | activation [14] -0.839% [at 0.29 µM] | activity change, negative = cytotoxicity [15] 0.0659% [at 0.349 µM] | caspase activation [16] 1.2% [at 0.349 µM]

CCC(C)C(=O)OC (stereo not given)
inactive: Potency [1] | Potency [2] | Potency [3] | Potency [4] | outcome [5] | Potency [6] | Potency [7] | outcome [8] | Potency [9] | Potency [10] | Potency [12] | Potency [13] | Potency [14] | Potency [17] | Potency [15] | Potency [16]

CO[Si](CCCNCCNCCN)(OC)OC
inactive: Potency [1] | Potency [2] | Potency [3] | Potency [4] | outcome [5] | Potency [6] | Potency [7] | outcome [8] | Potency [9] | Potency [10] | Potency [11] | Potency [12] | Potency [13] | Potency [14] | Potency [18] | Potency [17] | Potency [15] | Potency [16]
